Assay outcomes: PubChem, The Scripps Research Institute Molecular Screening Center
Hits are enriched below; roughly 4.6% of the tested compounds scored in any of these assays.
hgDAF-12 ag = H. glycines DAF-12 receptor agonists, primary screen, cell-based, luminescence, HEK293, GAL4 fusion, UAS-luciferase | activation, % at 6.8 µM | AID 687014, 2013 | HEK293 GAL4-hgDAF12 UAS-luciferase reporter, agonist luminescence; normalized to butyrate control | actives 1.8% (n = 370,000);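 active means activation above a cutoff set at the mean of all screened compounds plus 3 SD, cut at about 10% in these data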;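 further: 0% = DMSO wells and 100% = sodium butyrate wells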
hcDAF-12 act = H. contortus DAF-12 nuclear receptor activators, primary screen, cell-based, luminescence, HEK293, lit1-tk-luc reporter; HEK293 hcDAF-12 lit1-tk-luc reporter; 0% DMSO, 100% Δ7-dafachronic acid; activation, % at 6.8 µM; actives 1.4% (n = 370,000);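 active means activation above the mean of all tested compounds plus 3 SD, cut at about 5.5% in these data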;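 further: 100% = response to 3 µM Δ7-dafachronic acid high control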
DAX1 inh-1 = DAX1 (NR0B1) inhibitors on StAR promoter, primary screen, cell-based, luminescence, SF-1 (NR5A1), full-length DAX-1; inhibition, % at 6.8 µM; actives 1.1% (n = 370,000); HEK293T StAR-luciferase reporter, SF-1/DAX-1 repression relief;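 active means inhibition above the mean over all tested compounds plus 3 SD, cut at about 3.6% in these data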;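 further: 0% = DAX-1 cells with DMSO and 100% = cells lacking DAX-1 with DMSO; higher inhibition means more luminescence from relief of DAX-1 repression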
Wee1 stabilizer = Wee1 degradation inhibitors, primary screen, cell-based, HeLa, Wee1K328M-luciferase, luminescence; Wee1-like protein kinase (Homo sapiens), P30291; HeLa Luc-Wee1K328M stability; 100% = proteasome inhibitor MG132 effect; reporter increase, % at 5 µM; actives 1.2% (n = 220,000); AID 1321, 2008;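 active means activation above the mean of all tested compounds plus 3 SD, set per screening run, cut at about 8.8% in these data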;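 further: cells exposed to compound for 20 h before luminescence read; 0% = DMSO alone and 100% = MG132 at 30 µM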
DAX1 inh-2 = DAX1 (NR0B1) inhibitors, primary screen, cell-based, HEK293, Gal4-DAX1, luciferase luminescence. Nuclear receptor subfamily 0 group B member 1 (Homo sapiens), P51843. HEK293 Gal4-DAX1 luciferase reporter. inhibition, % at 6.75 µM. actives 0.99% (n = 340,000);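 active means inhibition above the mean over all tested compounds plus 3 SD, cut at about 4.2% in these data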;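 further: 0% = DAX1-transfected cells with DMSO and 100% = empty-vector control cells with DMSO; inhibition shows as a rise in luminescence from relieved DAX1 repression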
Target sequence (P51843 207-470 limits assumed): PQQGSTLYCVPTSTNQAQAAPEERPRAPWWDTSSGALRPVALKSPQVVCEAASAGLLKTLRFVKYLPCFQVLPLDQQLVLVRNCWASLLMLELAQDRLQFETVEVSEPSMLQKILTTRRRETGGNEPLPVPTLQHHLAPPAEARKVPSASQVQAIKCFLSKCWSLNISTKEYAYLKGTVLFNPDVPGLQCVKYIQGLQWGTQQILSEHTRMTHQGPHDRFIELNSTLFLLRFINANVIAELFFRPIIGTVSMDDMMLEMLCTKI
ssDAF12 agonist = S. stercoralis DAF-12 nuclear receptor activators, primary screen, cell-based, luminescence, HEK293, GRIP1 co-expression, lit1-tk-luc; Nuclear hormone receptor DAF-12 (Strongyloides stercoralis); HEK293 ssDAF-12/GRIP1 lit1-tk-luc reporter; % of 3 µM dafachronic acid response; activation, % at 6.8 µM; actives 1% (n = 370,000); AID 652126, 2013;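 active means activation above the mean over all tested compounds plus 3 SD, cut at about 0.9% in these data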;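 further: 0% = DMSO-only wells and 100% = 3 µM delta7-dafachronic acid wells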
Numbers without * were called inactive; / = not tested or not shown.

SMILES	hgDAF-12 ag	hcDAF-12 act	DAX1 inh-1	Wee1 stabilizer	DAX1 inh-2	ssDAF12 agonist
CCOc1ccc(Nc2nc(N)c3ccccc3n2)cc1	8	4	2	/	-5	1.4*
CN(C1=NS(=O)(=O)N=C(N(C)c2ccccc2)O1)c1ccccc1	-2	-1	-2	/	-1	-1
CCn1ccc(C(=O)NC2=NCCS2)n1	7	1	2	-3	0	1
COc1ccc(NS(=O)(=O)c2ccc(N3CCCC3)c(NC(=S)Nc3ccc(SC(F)F)cc3)c2)cc1	-1	1	0	9.3*	-2	-1
Cc1ccc(S(=O)(=O)N2CCN(C(=O)N3CCOCC3)C2c2ccc(N(C)C)cc2)cc1 (centres undefined)	1	0	1	14*	2	-1
CC1NC(=O)c2cc3ccccc3cc2-n2c1nc1ccc(F)cc1c2=O (centres undefined)	2	6.2*	0	/	1	0
COc1ccc([C@@H]2C[C@H]3CN(c4ccccc4)C(=O)[C@]34CCCN24)c(OC)c1OC	-2	-3	-1	0	-2	-1
CCOC(=O)[C@]12CCCC=C1N(Cc1ccc(OC)cc1)C(=O)[C@@H]2CC(=O)NCCC(C)C	4	-3	-2	/	/	-1
N#Cc1ccc(C=NN2CCCCCC2)cc1	8	1	3.8*	/	2	0
CC(C)[C@H](NC(=O)c1ccc(Cl)c([N+](=O)[O-])c1)C(=O)NCc1ccc(Cl)cc1Cl	-1	-2	0	-2	1	-1
CN1CCN(C(=S)NCCc2ccccc2)CC1	13*	2	0	0	1	-1
Cc1ccc(-n2nc(C)c3c(C)cc(=O)[nH]c32)cc1	4	4	1	1	1	3.5*
CCc1ccc(NC(=S)Nc2ccc3[nH]c(=O)[nH]c3c2)cc1	0	-1	0	2	2	-2
CCc1cc2c(=O)c(-c3nc4ccccc4[nH]3)coc2c(CN2CCCCC2)c1O	-2	-1	0	-2	-1	-1
CCOc1ccc(N(CC(=O)NC(C)(C)C)S(=O)(=O)c2c(C)noc2C)cc1	1	0	0	1	6.8*	-1
Cc1cccc2sc(NC(=O)C3CC3)nc12	1	-1	0	/	-1	-1
Cc1cccc(NC(=O)c2cnc3sccn3c2=O)n1	3	1	1	0	1	-1
CCOc1ccc(Br)cc1S(=O)(=O)NCC(c1ccc(OC)cc1)N1CCOCC1 (centres undefined)	1	0	0	/	2	0
Cn1c(-c2ccc(F)cc2)cnc1SCC(=O)N1CCCc2ccccc21	0	-2	0	4	1	-1
O=C(NN1C(=O)/C(=C/c2ccc(O)c(O)c2)SC1=S)c1ccccc1	-1	-1	0	/	1	1.2*
CC(=O)N1CCN(c2ccc(Oc3ncnc4sccc34)cc2)CC1	-1	-3	-1	0	0	-1
COc1cc(/C=N/NC(=O)c2c(C)nc3ccc(Cl)cn23)cc(OC)c1OC	-2	-1	-1	/	5.3*	-1
COc1ccc2c(c1)C(CC(C)=O)N(c1ccc(-c3cccs3)cc1)C(c1ccsc1)=C2 (centres undefined)	-7	-4	-6	/	/	-2
CN(C)CC1(C)Cc2ccsc2C1O (centres undefined)	0	0	1	/	0	-1
CCOC(=O)Cc1csc(NC(=O)c2cnc3sc(C)cn3c2=O)n1	6	6.3*	1	/	1	0
SMILES	hgDAF-12 ag	hcDAF-12 act	DAX1 inh-1	Wee1 stabilizer	DAX1 inh-2	ssDAF12 agonist
CCN(Cc1ccccc1)S(=O)(=O)c1cc(C(=O)NC2CCCCCC2)ccc1OC	-4	0	-1	1	-2	-2
Cc1cc2nc(C(C)(C)C)c(Cc3ccsc3)n2c(C)c1Br	1	3	4.1*	/	/	0
O=C(NCc1ccco1)c1ccc2c(=O)n(-c3ccccc3)c(=S)[nH]c2c1	-1	0	-1	-2	4.9*	-1
COc1ccccc1NC(=S)OCCN1CCCC12CCC(c1ccccc1)CC2 (centres undefined)	-7	-3	/	/	/	-1
COc1cc(/C=C/C(=O)O)cc(S(=O)(=O)N2CCc3ccccc32)c1OC	1	2	-1	-2	-2	2.3*
Cc1ccc(S(=O)(=O)N2CCN(C(=O)COC(=O)COc3ccccc3C(C)C)CC2)c(C)c1	2	0	-1	/	1	-1
CCCOc1ccc(C2c3c(oc4cc(C)c(C)cc4c3=O)C(=O)N2CCCN(C)C)cc1 (centres undefined)	4	0	1	0	6.7*	-1
CN(C)C(=O)CSc1ccc(S(=O)(=O)N2CCOCC2)cn1	0	0	-1	/	2	0
COC(=O)c1cc(=O)c2c(C)nc(C(Cl)(Cl)Cl)nc2[nH]1	1	-2	-1	10*	/	-2
Cc1cc2c(cc1C)NC(=O)CC(c1ccccc1)=N2	12*	0	3	/	3	0
COC(=O)[C@H](C(C)C)N(Cc1cn(Cc2ccc(C)cc2)nn1)S(=O)(=O)c1ccc(F)cc1Br	1	-3	-1	/	/	-1
O=C(OCC(=O)N1CCOCC1)c1ccc2ccccc2c1O	8	3	3	/	1	0
Cc1ccc(Nc2nc(N)nc(COC(=O)C3=COCCO3)n2)cc1	7	1	3.6*	/	1	1
CC1(C)CC(N=c2cc(-c3ccccc3)oc3ccc(Cl)cc23)CC(C)(C)N1	4	-1	0	-1	5.9*	-1
C1=C2C[N+]3(CCCC3)CC2Cc2ccc3ccccc3c21 (centres undefined)	-1	0	0	-1	-1	-1
COC(=O)C1CN(C2CCCC2)CCS(=O)(=O)N1Cc1cn(Cc2ccc(C)cc2)nn1 (centres undefined)	-2	-1	1	/	/	-1
Cc1ccc(COn2c(-c3ccc(Cl)cc3)nc3ccc([N+](=O)[O-])cc32)cc1	10	2	3	0	4.7*	1.1*
COc1ccc(S(=O)(=O)Nc2c(C)nn(C)c2C)cc1Br	-1	-2	-3	/	0	-2
COC(=O)[C@@]12C[C@@H](CC(=O)N3CCN(C(=O)c4ccco4)CC3)C(=O)N(Cc3ccccc3)C1=CCC(C)(C)C2	-4	-3	0	/	/	-1
COC(=O)[C@@]12C[C@@H](CC(=O)NCCc3ccccc3OC)C(=O)N(CCc3ccc(OC)c(OC)c3)C1=CCC(C)(C)C2	0	-3	0	/	/	-1
